Assay outcomes as filed in PubChem BioAssay.
NIH3T3 tox: Cytotoxic Profiling in NIH 3T3 Cell Line of Diverse Libraries Using Quantitative High-Throughput Screening; NIH 3T3 viability, CellTiter-Glo ATP luminescence, 48-72 h; Potency, µM (titrated, usually from 96.7 µM), most hits filed as inhibitors; hit rate 4.3% among 94,000; note: nearly all actives have a fitted effect of over 55% in size
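ATP-dependent luminescence (CellTiter-Glo) served as the viability signal for NIH 3T3 cells treated with compound for 48 or 72 hr at 37 °C.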
HEK293 tox: Cytotoxic Profiling in HEK 293 Cell Line of Diverse Libraries Using Quantitative High-Throughput Screening | HEK 293 viability, ATP luminescence (CellTiter-Glo), 48-72 h | AID 1345083, 2018 | Potency, µM (doses to about 115 µM), hits mostly inhibitors | hit rate 6.6% among 94,000; note: nearly all actives have a fitted effect of over 60% in size
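CellTiter-Glo luminescence (cellular ATP) was read after 48 or 72 hr of compound exposure at 37 degree Celsius. Cells were HEK 293 plated at 250 cells/well.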
hNpr1 antagonist: Natriuretic polypeptide receptor (hNpr1) antagonism - Primary qHTS; Atrial natriuretic peptide receptor 1 (Homo sapiens), P16066; HEK293 hNpr1 GloSensor cGMP, ANP-stimulated luminescence; Potency, µM (doses to about 46.3 µM), hits mostly inhibitors; hit rate 1.6% among 76,000; AID 1347048, 2019; calls by dose curve; note: nearly all actives have a fitted effect of over 60% in size
Target sequence (P16066 whole entry, looked up): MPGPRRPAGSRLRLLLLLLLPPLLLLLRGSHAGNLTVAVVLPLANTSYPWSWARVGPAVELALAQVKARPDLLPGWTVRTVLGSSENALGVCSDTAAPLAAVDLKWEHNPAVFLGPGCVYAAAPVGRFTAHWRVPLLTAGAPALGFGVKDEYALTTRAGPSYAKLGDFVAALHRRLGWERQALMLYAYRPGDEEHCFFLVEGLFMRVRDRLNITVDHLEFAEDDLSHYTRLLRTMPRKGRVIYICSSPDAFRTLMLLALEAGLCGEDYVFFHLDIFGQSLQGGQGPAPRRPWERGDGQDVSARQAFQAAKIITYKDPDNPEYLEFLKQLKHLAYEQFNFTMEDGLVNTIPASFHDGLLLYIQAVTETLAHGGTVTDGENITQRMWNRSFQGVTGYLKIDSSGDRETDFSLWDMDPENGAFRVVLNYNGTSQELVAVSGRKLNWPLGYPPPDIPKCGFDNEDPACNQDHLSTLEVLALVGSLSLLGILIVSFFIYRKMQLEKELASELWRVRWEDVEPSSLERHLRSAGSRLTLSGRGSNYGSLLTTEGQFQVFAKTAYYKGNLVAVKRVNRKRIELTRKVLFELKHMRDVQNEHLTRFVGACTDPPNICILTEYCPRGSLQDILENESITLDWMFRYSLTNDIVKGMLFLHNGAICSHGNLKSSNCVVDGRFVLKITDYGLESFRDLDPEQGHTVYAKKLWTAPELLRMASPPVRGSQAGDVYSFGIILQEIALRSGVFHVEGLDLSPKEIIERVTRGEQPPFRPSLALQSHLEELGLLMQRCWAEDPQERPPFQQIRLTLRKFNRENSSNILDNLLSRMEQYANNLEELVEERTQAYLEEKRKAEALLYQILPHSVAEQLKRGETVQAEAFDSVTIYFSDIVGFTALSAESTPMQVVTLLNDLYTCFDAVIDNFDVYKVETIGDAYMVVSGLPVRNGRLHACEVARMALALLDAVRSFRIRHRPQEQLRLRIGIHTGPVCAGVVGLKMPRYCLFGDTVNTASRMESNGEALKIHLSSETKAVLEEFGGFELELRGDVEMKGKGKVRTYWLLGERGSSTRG
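HEK293 cells stably expressing human Npr1 and cGMP GloSensor pGS-40F, loaded 2 h with 2% GloSensor reagent, given compound 30 min at room temperature. Luminescence read before and 20 min after 0.1 nM hNppA.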
FLuc inh: Firefly luciferase inhibition profiling of diverse chemical library using quantitative high-throughput screening; Luciferin 4-monooxygenase (Photinus pyralis), P08659; purified P. pyralis luciferase, luminescence, biochemical; Potency, µM (series often up to 115 µM), most hits filed as inhibitors; hit rate 2.5% among 76,000; note: nearly all actives have a fitted effect of over 65% in size
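Cell-free enzyme assay, 10nM P. pyralis luciferase, luciferin and ATP each at 10uM. Inhibition profiled over a 6-point titration, read as luminescence.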
Of the large screens only hits and unclear results are named; the others gave an inactive call. The list is not random: actives were taken first. Their share in the collection is about 11%. Unless noted, calls come from the whole dose curve; as a rule, active = well fitted curve in the direction sought with a large enough effect; inconclusive = small, poorly fitted or top-dose-only effect, or another doubt; inactive = no such curve, though single readings can be large; an effect the other way counts as inactive or inconclusive.

COCc1ccccc1-c1nccc2c(=O)cc(-c3cnn(C)c3)oc12	NIH3T3 tox inconclusive
O=C(Nc1ccc(F)c(F)c1)c1cc2n(n1)CC(c1ccc(Cl)cc1)OC2 (centres undefined)	NIH3T3 tox inconclusive, HEK293 tox inconclusive, hNpr1 antagonist inconclusive
Cc1noc2c(NC3CCOCC3)cc(-c3cccc(C(F)(F)F)c3)nc12	NIH3T3 tox inconclusive, HEK293 tox inconclusive
OC[C@@H]1CN(CC2CC2)C[C@H]1c1nc(-c2cccnc2)no1	FLuc inh inconclusive
O=C(NCc1cccs1)c1ccc2nnc(-c3cc(F)ccc3F)n2c1	none (no result: hNpr1 antagonist, FLuc inh)
COC(=O)NC1CCCN(Cc2ccc(-c3cccc(OC)c3)cc2)C1 (centres undefined)	NIH3T3 tox inconclusive, HEK293 tox 45µM (no result: hNpr1 antagonist, FLuc inh)
CN1C(=O)CCCCC1C(=O)NCc1ccc(F)cc1 (centres undefined)	none
O=C(C1CCCN1C(=O)Cc1cccc(Cl)c1)N1CCC(N2Cc3cccn3C2=O)CC1 (centres undefined)	none (no result: hNpr1 antagonist, FLuc inh)
COc1ccc(CN2CC3(CCN(C(=O)Nc4ccc(OC)c(F)c4)CC3)C2=O)cc1	NIH3T3 tox inconclusive, HEK293 tox inconclusive
COC(=O)C1=C(C)N=C2SC=C(CC(=O)N3CCCC3)N2C1c1cc(OC)ccc1OC (centres undefined)	HEK293 tox inconclusive
COc1cccc(-c2ccc(C(=O)N3CCC(N[S+](=O)([O-])c4ccc(C)cc4)CC3)cc2)c1	NIH3T3 tox inconclusive, HEK293 tox 11µM (no result: hNpr1 antagonist, FLuc inh)
O=C(NC[C@H]1O[C@@H](CC(=O)N2CCc3ccccc32)[C@H](O)[C@@H]1O)Nc1cccc(F)c1	NIH3T3 tox inconclusive, FLuc inh inconclusive
COc1ccccc1CNC(=O)c1cc(-c2ccccc2F)nc2c1cnn2C	NIH3T3 tox 25µM, HEK293 tox inconclusive (no result: hNpr1 antagonist, FLuc inh)
Cc1cccc(CC(=O)N2CCCCCC2c2nnc(-c3ccccc3)o2)c1 (centres undefined)	NIH3T3 tox inconclusive, HEK293 tox 79µM
COC(=O)CNC(=O)C1CCCN1Cc1ccc(-c2cncnc2)cc1 (centres undefined)	NIH3T3 tox inconclusive (no result: hNpr1 antagonist, FLuc inh)
O=C(NCc1cccs1)C1CCCCN1Cc1ccc(-c2ccsc2)cc1 (centres undefined)	NIH3T3 tox 25.1µM, HEK293 tox 28.2µM (no result: hNpr1 antagonist, FLuc inh)
COc1ccccc1Cn1c(=O)c(C(=O)N2CCN(C(=O)c3ccccc3C)CC2)nc2cccnc21	none (no result: hNpr1 antagonist, FLuc inh)
COc1cccc(NC(=O)Cn2c(N3CCc4ccccc4C3)nc(C)cc2=O)c1	NIH3T3 tox 22µM, HEK293 tox 20µM, hNpr1 antagonist inconclusive
O=C(NCCc1cccs1)c1cc2n(n1)CC(c1ccc(Cl)cc1)OC2 (centres undefined)	NIH3T3 tox inconclusive, HEK293 tox inconclusive, hNpr1 antagonist inconclusive
O=C(NCc1cccc(F)c1)C1CCN(c2nc3ncccc3o2)CC1	none (no result: hNpr1 antagonist, FLuc inh)
CC(C)c1ccc(CN2C[C@@H]3C(=O)N(CCc4ccccc4)C(=O)[C@@H]3C2)cc1	NIH3T3 tox inconclusive, HEK293 tox inconclusive, hNpr1 antagonist inconclusive
CC(C)c1ccc(CNC(=O)c2ccc(Cn3ccn4nc5c(c4c3=O)CCCC5)cc2)cc1	NIH3T3 tox inconclusive
O=C(NC1CC1)c1nc(-c2ccc(Cl)cc2Cl)c2ccccn12	NIH3T3 tox inconclusive, HEK293 tox 35.5µM
O=C1OCCCN1CCNc1ccc(-c2nc(-c3ccccc3F)no2)cn1	HEK293 tox inconclusive, FLuc inh 35µM
O=C1NC(=NC2CCCC2)C2(CCN(CC3CC3)CC2)N1c1cc(F)cc(F)c1	NIH3T3 tox 32µM (no result: hNpr1 antagonist, FLuc inh)
CC1(C(=O)NCCc2ccccn2)CCc2cnc(NCc3ccccc3)nc21 (centres undefined)	NIH3T3 tox 39.8µM
COCCOC1CCN(C(=O)c2cc(C)n(CCOC)c2C)CC1	FLuc inh 20µM
Cc1cc(C(=O)N2CCC3(CC2)Nc2ccccc2NC3=O)c2ccccc2n1	none
